Laboratory results as given in PubChem BioAssay AID504727 (Broad Institute, 2011).
Values joined by “and” are separate entries in the source; they are usually repeats but may differ in a detail not shown here. Equal values may be shown once. Active and inactive are the calls of the source.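 Rule for the calls: active = fitted half-maximal concentration AC50 at or below ten times the highest valid tested dose, with signal falling as DNA is displaced (actives reach about 34 µM in these data); inconclusive = flat fit at moderate signal loss, or poor fit quality; inactive = the rest, including signal rising instead of falling.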

Test: acridine orange-DNA binding displacement – biochemical, fluorescence polarization, cherry-picked samples, set 2, artefact control for KSHV LANA DNA-binding inhibitor project, dose response (AID 504727)
Conditions: series mostly up to 35 µM
In the case of `COc1cccc(C2CC(=O)Nc3cc4c(cc32)CCC4)c1` (stereo not drawn), the AC50 is reported as “inactive”.
With `Cc1ccc(S(=O)(=O)Nc2ccc(Br)cc2C(NCC(=O)O)c2ccccc2)cc1` (stereo not drawn) the AC50 was “inactive”.
In the case of `COc1cccc2c1C(=O)c1c(O)c3c(c(O)c1C2=O)C[C@@](O)(C(C)=O)C[C@@H]3O[C@H]1C[C@H](N)[C@H](O)[C@H](C)O1`, the AC50 is reported as 1.89 µM (active).
In the case of `Nc1ccc2c(O)cc(S(=O)(=O)O)cc2c1`, the AC50 is reported as “inactive”.
With `CN1C(=O)NC(c2ccccc2[N+](=O)[O-])C2=C1CCCC2=O` (stereo not drawn) the AC50 was 29.7 µM (active).
In the case of `c1ccc2[nH]c3cc4ncnc4cc3nc2c1`, the AC50 is reported as 11.7 µM (active).
With `C[n+]1c2cc(N)ccc2cc2ccc(N)cc21` the AC50 was 1.66 µM (active) and 2.31 µM (active).
In the case of `Cc1ccc2cccc(OCC(=O)NCCC3=CCCCC3)c2n1`, the AC50 is reported as “inactive”.
For `COc1ccc(NC(=O)CO/N=C2/CCCc3nonc32)c(OC)c1`, the AC50 was “inactive”.
For `Cc1cc(NS(=O)(=O)c2ccc(Nc3nc(-c4sc(N)nc4C)cs3)cc2)no1`, the AC50 was “inactive”.
With `CCc1noc(C)c1C(=O)N1CCCC(N2CCN(c3ccc(F)cc3)CC2)C1` (stereo not drawn) the AC50 was “inactive”.
In the case of `O=c1[nH][nH]cc1C=Nc1ccc(Cl)cc1Cl`, the AC50 is reported as “inactive”.
With `NNc1nnc2c3cc(F)ccc3n(Cc3ccccc3)c2n1` the AC50 was “inactive”.
For `O=C1CCCC2=C1C(c1ccc(O)c(O)c1)Nc1ccc3ncccc3c12` (stereo not drawn), the AC50 was “inactive”.
With `Cc1c(C)n(CCC(=O)O)c2ccccc12` the AC50 was “inactive”.
With `Nc1c(-c2ccccn2)cnn1-c1nc(-c2ccc(F)cc2)cs1` the AC50 was “inactive”.
With `COc1cc2c(cc1OC)-c1cc3ccc4c(c3c[n+]1CC2)OCO4` the AC50 was 32.2 µM (active).
With `COc1ccc(C2c3ccc(O)cc3Oc3ncn(CCCO)c(=N)c32)cc1OC` (stereo not drawn) the AC50 was “inactive”.
For `CCCCn1nc(CC(=O)O)c2ccccc2c1=O`, the AC50 was “inactive”.
In the case of `COc1ccc(CCNC(=O)CNC(=O)Cn2ccc3ccccc3c2=O)cc1OC`, the AC50 is reported as “inactive”.
In the case of `CN(c1ccccc1)S(=O)(=O)c1cccc(NS(=O)(=O)c2cccc(C(=O)O)c2)c1`, the AC50 is reported as “inactive”.
For `OCCN(CCO)c1nc(N2CCCCC2)c2nc(N(CCO)CCO)nc(N3CCCCC3)c2n1`, the AC50 was 8.59 µM (active).
For `CC1=C(O)C(=O)C(C2=C(O)C(=O)C(C)=C(O)C2=O)=C(O)C1=O`, the AC50 was “inactive”.
With `Cc1ccc(N2CC(C(=O)Nc3nnc(SCC(=O)Nc4nc(C)cs4)s3)CC2=O)cc1` (stereo not drawn) the AC50 was “inactive”.
In the case of `CCc1nnc(NC(=O)c2cccc(S(=O)(=O)N(C)c3ccccc3)c2)s1`, the AC50 is reported as “inactive”.
In the case of `C/C(=N/NC(=O)c1ccncc1)c1cc2ccc(O)cc2oc1=O`, the AC50 is reported as 0.343 µM (active).
In the case of `CC(C)N(Cc1ccccc1)C(=O)Cn1c(=O)cnc2ccccc21`, the AC50 is reported as “inactive”.
With `Cc1c(N)cc(S(=O)(=O)O)cc1NC(=O)c1cccc([N+](=O)[O-])c1` the AC50 was “inactive”.
For `COc1ccccc1CNC(=O)CCS(=O)(=O)c1cccs1`, the AC50 was “inactive”.
In the case of `CCCCN(C(=O)CSc1nnc(-c2ccc(Cl)cc2)o1)c1c(N)n(CC(C)C)c(=O)[nH]c1=O`, the AC50 is reported as “inactive”.
For `CCCOc1ccc(C=Nc2ccc(OC)c(S(=O)(=O)N3CCOCC3)c2)c(O)c1`, the AC50 was “inactive”.
For `COc1cccc2c1C(=O)c1c(O)c3c(c(O)c1C2=O)C[C@@](O)(C(=O)CO)C[C@@H]3O[C@H]1C[C@H](N)[C@H](O)[C@H](C)O1`, the AC50 was 2.4 µM (active).
With `O=C1c2ccccc2C(Nc2ccc3c(c2)OCCO3)N1Cc1ccc2c(c1)OCO2` (stereo not drawn) the AC50 was “inactive”.
For `Cc1ccccc1NC(=O)CN1C(=O)N/C(=C\c2cccn2-c2cccc(C(=O)O)c2)C1=O`, the AC50 was “inactive”.
With `CCOC(=O)c1c(C)n(C)c2ccc(OCCN(C)C)cc12` the AC50 was “inactive”.
With `CCN(C(=O)COC(=O)c1nc2nc(C)cc(C)n2n1)C1CCCCC1` the AC50 was “inactive”.
For `O=C(NCC1CCCO1)c1cccc(S(=O)(=O)N(Cc2ccccc2)c2ccccc2)c1` (stereo not drawn), the AC50 was “inactive”.
In the case of `CCN(C(=O)COC(=O)c1ccc([N+](=O)[O-])o1)C1CCCCC1`, the AC50 is reported as “inactive”.
